# ChEMBL document CHEMBL3988442, “University of Dundee, Small-Polar-MMV Screening Library” (2021)
# For some assays here: Measured potencies and affinities stand elsewhere.
# Legend:
# Design in all cases: scale not given: direction of the effect not stated beside the values
# [1] = biological target: Protein translocase subunit SecA (Escherichia coli (strain K12)) (UniProt P10408); test: Assay to Identify E. coli SecA ATPase Inhibitors; assay type: functional; conditions: 30 µM
# [2] = biological target: T1, Ubiquitin-activating enzyme e1, putative (Leishmania donovani (strain BPK282A1)) (UniProt E9BSI1); test: Leishmania donovani Ubiquitin Activating Enzyme (LdE1); assay type: functional; conditions: 30 µM
# T1 sequence (whole entry): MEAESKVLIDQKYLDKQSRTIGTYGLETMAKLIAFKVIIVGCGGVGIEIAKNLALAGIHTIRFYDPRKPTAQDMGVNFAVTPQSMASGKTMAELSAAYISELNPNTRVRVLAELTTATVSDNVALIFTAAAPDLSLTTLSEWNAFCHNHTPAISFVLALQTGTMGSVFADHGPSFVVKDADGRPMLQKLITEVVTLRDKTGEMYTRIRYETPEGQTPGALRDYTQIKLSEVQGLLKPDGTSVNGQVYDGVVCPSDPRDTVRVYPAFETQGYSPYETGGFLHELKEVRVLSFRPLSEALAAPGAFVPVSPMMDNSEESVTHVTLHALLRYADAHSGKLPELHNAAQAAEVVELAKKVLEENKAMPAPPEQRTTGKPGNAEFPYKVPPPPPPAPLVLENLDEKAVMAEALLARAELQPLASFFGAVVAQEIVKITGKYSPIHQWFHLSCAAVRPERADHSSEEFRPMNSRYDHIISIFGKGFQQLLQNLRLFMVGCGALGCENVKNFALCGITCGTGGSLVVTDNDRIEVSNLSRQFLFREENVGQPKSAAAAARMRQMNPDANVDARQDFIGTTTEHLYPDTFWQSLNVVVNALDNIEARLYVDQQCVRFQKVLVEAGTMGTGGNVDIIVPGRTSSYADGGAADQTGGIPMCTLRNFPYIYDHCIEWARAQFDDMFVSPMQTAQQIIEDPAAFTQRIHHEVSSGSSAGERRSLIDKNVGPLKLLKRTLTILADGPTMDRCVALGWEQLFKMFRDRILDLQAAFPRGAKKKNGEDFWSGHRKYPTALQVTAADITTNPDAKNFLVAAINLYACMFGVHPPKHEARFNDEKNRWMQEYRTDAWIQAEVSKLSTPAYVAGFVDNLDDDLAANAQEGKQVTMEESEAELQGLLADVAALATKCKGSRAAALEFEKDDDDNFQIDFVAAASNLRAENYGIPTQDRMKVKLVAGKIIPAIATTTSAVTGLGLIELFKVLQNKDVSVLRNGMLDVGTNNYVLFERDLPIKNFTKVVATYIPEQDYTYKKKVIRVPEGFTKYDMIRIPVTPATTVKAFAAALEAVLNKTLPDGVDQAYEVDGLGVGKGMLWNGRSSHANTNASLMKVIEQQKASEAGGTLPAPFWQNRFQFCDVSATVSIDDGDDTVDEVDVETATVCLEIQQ
# [3] = biological target: AMP-activated protein kinase, AMPK (Homo sapiens) (UniProt P54646+O43741+P54619+Q9UGJ0+Q9Y478+Q13131+Q9UGI9); test: AMP-dependent Kinase enzyme assay. An in vitro enzyme assay that detects ADP turnover that is directly proportional to AMPK activity. This uses naive AMPK that is activated during the assay with MK-8722; assay type: functional; conditions: 30 µM
# [4] = biological target: Sialic acid-binding Ig-like lectin 9 (Homo sapiens) (UniProt Q9Y336); test: Hs-Siglec9 ALPHAscreen SOP 20170721; conditions: 10 µM
# Trypanosoma cruzi = test: Trypanosoma cruzi phosphomannomutase and mannose-1-phosphate guanylyltransferase assay; assay type: functional; conditions: 10 µM
# [5] = biological target: T2, Arginase-2, mitochondrial (Homo sapiens) (UniProt P78540); test: in vitro enzyme assay to detect the production of urea directly proportional to the activity of Arginase II; assay type: functional; conditions: 33.3 µM; also: in the data most compounds retested in dose-response had high values
# T2 sequence (whole entry): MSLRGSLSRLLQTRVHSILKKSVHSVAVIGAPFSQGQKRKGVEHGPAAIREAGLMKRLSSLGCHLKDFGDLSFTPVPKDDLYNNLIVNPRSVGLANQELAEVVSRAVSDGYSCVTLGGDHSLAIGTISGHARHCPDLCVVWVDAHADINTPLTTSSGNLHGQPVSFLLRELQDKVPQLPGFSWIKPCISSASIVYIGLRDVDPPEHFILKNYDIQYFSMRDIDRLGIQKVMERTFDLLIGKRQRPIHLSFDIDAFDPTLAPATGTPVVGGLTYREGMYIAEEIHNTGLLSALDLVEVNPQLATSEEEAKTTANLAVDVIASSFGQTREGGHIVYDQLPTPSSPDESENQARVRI
# [6] = biological target: T3, Proteasome subunit beta (Trypanosoma cruzi) (UniProt O96673); test: Trypanosoma cruzi proteasome chymotrypsin-like activity (TcProtChymo) assay.; also: in the data most compounds retested in dose-response had high values; assay type: functional; conditions: 9.37 µM
# T3 sequence (whole entry): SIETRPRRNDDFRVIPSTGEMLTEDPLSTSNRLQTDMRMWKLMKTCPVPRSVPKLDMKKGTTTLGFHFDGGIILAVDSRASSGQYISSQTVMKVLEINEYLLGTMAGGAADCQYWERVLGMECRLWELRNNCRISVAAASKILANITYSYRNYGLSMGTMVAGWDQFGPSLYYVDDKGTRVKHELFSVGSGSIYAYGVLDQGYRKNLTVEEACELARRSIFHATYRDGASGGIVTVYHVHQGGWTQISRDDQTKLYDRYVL
# Homo sapiens = species on record: Homo sapiens; test: To identify inhibition of the IFN signalling (Jak-Stat) pathway via expression of an eGFP reporter gene under the control of an IFN-stimulated response element (ISRE) containing MxA promoter.; assay type: functional; conditions: 30 µM
# [7] = biological target: T4, Tyrosyl-tRNA synthetase, putative (Trypanosoma cruzi (strain CL Brener)) (UniProt Q4DSP6); test: Trypanosoma cruzi tyrosyl tRNA synthetase (TcYRS) _High Tyrosine SOP; assay type: functional; conditions: 30 µM; also: in the data most compounds retested in dose-response had high values
# T4 sequence (whole entry): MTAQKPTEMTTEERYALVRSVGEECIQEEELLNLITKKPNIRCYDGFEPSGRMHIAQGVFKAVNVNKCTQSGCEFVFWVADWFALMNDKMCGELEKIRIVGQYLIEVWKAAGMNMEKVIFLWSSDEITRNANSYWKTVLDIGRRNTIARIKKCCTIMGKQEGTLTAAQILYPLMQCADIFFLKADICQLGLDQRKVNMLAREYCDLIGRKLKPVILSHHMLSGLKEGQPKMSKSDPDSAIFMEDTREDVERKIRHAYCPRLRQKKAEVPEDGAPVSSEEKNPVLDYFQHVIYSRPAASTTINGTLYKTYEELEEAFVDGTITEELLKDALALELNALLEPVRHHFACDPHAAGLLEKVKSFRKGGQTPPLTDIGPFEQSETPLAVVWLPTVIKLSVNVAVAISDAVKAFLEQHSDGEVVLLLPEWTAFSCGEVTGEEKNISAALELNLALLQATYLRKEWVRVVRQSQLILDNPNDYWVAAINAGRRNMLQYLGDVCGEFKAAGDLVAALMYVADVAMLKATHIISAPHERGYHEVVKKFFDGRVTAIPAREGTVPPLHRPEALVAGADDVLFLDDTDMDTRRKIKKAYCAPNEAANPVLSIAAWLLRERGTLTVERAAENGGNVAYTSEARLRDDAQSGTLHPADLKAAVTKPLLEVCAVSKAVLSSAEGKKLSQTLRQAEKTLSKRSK
# [8] = biological target: T4, Tyrosyl-tRNA synthetase, putative (Trypanosoma cruzi (strain CL Brener)); test: Trypanosoma cruzi tyrosyl tRNA synthetase (TcYRS) SOP; assay type: functional; conditions: 30 µM
# [9] = biological target: Chromo domain-containing protein 1 (Saccharomyces cerevisiae (strain ATCC 204508 / S288c) (Baker's yeast)) (UniProt P32657); test: ScCHD-1 Enzyme Inhibition Assay; assay type: functional; conditions: 30 µM; also: in the data most compounds retested in dose-response had high values
# Chromo domain-containing protein 1 (Saccharomyces cerevisiae (strain ATCC 204508 / S288c) (Baker's yeast)), sequence (P32657 whole entry, the tested form may be a part): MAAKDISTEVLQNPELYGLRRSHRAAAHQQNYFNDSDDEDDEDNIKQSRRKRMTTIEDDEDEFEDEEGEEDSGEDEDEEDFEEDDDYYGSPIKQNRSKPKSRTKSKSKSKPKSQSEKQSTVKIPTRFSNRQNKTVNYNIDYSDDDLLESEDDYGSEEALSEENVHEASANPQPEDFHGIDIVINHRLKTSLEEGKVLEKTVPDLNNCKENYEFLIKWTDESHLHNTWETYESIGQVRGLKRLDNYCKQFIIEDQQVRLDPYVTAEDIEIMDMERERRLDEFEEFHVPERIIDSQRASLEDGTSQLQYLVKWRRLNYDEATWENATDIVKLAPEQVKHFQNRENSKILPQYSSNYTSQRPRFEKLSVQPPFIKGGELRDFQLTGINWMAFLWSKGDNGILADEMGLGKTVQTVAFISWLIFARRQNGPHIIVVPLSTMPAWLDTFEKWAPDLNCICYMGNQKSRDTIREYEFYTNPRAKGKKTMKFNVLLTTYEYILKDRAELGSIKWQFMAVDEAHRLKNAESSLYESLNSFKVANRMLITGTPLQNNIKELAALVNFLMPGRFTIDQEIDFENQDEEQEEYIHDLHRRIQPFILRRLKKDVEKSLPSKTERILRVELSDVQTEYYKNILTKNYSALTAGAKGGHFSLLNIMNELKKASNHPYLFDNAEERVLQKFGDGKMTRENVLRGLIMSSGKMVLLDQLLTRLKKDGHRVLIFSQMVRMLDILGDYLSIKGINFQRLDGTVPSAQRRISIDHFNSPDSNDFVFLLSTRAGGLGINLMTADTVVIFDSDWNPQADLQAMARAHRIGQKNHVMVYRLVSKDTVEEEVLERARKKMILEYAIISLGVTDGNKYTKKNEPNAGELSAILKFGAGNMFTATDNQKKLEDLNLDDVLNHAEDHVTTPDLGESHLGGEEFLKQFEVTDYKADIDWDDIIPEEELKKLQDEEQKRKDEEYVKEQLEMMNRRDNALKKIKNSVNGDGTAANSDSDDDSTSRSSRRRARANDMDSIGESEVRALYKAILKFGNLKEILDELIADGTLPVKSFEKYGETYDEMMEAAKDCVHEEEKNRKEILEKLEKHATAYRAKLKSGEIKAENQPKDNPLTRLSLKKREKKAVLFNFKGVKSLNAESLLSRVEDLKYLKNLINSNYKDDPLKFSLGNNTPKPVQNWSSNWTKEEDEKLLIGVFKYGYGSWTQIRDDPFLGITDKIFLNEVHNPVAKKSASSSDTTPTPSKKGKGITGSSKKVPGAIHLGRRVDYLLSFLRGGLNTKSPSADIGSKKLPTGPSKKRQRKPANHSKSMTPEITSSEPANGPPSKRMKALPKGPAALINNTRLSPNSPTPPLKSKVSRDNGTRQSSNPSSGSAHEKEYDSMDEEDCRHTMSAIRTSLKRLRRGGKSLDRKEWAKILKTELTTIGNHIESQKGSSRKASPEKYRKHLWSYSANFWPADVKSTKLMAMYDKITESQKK
# Protein translocase subunit SecA (Escherichia coli (strain K12)), sequence (P10408 whole entry): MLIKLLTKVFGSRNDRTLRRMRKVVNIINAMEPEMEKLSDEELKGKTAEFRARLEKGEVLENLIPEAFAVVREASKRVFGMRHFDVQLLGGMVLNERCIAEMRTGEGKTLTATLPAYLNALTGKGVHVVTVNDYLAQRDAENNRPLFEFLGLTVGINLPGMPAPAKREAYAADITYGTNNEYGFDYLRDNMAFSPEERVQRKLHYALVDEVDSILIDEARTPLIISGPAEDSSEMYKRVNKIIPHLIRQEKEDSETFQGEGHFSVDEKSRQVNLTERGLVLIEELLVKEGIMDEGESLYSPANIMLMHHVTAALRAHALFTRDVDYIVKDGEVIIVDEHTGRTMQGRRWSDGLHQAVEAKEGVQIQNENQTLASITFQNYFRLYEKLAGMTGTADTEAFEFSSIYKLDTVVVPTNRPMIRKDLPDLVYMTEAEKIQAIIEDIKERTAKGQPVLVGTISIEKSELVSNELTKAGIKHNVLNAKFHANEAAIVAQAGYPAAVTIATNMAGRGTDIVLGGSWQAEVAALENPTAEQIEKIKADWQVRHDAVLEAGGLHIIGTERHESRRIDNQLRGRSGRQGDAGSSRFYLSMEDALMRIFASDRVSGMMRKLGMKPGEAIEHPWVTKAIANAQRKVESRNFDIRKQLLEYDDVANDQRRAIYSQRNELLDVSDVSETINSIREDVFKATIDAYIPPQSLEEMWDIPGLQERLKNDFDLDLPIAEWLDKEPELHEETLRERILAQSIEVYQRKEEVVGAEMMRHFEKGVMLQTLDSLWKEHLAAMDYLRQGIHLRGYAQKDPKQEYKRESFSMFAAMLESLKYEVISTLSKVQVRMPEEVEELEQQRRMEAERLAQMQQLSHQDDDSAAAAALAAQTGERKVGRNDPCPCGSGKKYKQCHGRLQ
# Sialic acid-binding Ig-like lectin 9 (Homo sapiens), sequence (Q9Y336 whole entry): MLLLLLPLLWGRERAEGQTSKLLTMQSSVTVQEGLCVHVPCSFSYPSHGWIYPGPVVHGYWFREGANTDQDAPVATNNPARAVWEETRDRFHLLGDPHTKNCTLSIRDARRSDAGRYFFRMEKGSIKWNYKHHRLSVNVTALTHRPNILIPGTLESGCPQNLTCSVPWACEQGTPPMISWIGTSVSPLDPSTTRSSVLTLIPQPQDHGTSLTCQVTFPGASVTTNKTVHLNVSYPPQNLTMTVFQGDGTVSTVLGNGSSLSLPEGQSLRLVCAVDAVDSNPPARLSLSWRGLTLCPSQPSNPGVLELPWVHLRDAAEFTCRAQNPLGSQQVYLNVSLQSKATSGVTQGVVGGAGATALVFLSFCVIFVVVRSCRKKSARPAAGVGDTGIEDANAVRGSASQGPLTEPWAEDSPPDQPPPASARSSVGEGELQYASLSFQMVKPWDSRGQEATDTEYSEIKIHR
SMILES,Percent Effect [1] [%],Percent Effect [2] [%],Percent Effect [3] [%],Percent Effect [4] [%],Percent Effect (Trypanosoma cruzi) [%],Percent Effect [5] [%],Percent Effect [6] [%],Percent Effect (Homo sapiens) [%],Percent Effect [7] [%],Percent Effect [8] [%],Percent Effect [9] [%]
CN(Cc1ccc(Cl)s1)C1CCCN(c2cccnn2)C1 (configuration not stated),-0.186,-18.4,14.3,0.257,1.27,15.4,7.19,10.5,9.57,10.4,-1.67
CC(C)=CCN(C)C1CCCN(Cc2noc(C)n2)C1 (configuration not stated),-2.36,18.9,22.7,-3.99,-3.06,1.29,9.7,15.7,1.98,13.4,-3.38
Cc1[nH]c(=O)[nH]c(=O)c1CN1CCCC(CCc2ccccc2)C1 (configuration not stated),-1.15,2.7,-3.11,8.59,-5.02,0.952,18.1,-0.602,4.76,17.1,-3.68
Cc1nc(CCNC(=O)NCc2ccc(N(C)C)nc2)cs1,-4.75,13.5,-4.65,3.94,1.79,-0.401,12.1,-114,9.36,16.1,-4.66
c1cn(Cc2nnc(C3CCN(C4CCOCC4)CC3)n2C2CC2)cn1,-3.73,2.67,-3.77,-0.983,-3.21,0,26.7,21.6,2.73,3.7,-5.45
Cn1cnnc1CNC(=O)Nc1cc(C(F)(F)F)c[nH]c1=O,-4.28,7.89,-0.726,8.28,1.5,-0.383,3.84,2.52,2.45,7.32,-7.82
Cn1cc(C2CCCN2Cc2csc(-c3ccsc3)n2)cn1 (configuration not stated),-1.56,-2.53,-11.2,3.12,-7.46,0.76,3.36,8.82,-24.1,3.8,-2
CN1CCN(C2CCN(CC(=O)NCC(F)(F)F)CC2)C1=O,-6.45,15.2,-9.09,10.9,7.46,-3.8,5.32,-11.8,3.45,13.9,-3.32
O=C(c1ccc[nH]1)N1CCC(c2nccn2Cc2ccncc2)CC1,-3.39,13.7,-1.71,5.74,7.05,14.1,8.7,11.4,5.38,10,-6.61
COc1cccc2c1OCC(NC(=O)NC1CCN(C3CC3)CC1)C2 (configuration not stated),-3.95,0,4.77,0.911,4.77,0,10.6,3.27,6.38,7.79,-0.292
CN(C)Cc1cnc2n1CCN(Cc1ccsc1)CC2,-2.78,13.7,-4.83,6.79,2.98,1.2,13.4,6.89,8.33,11.1,-0.604
O=C(c1ccoc1)N1CCCn2cnc(COCC3CC3)c2C1,-3.46,13.5,6.15,-4.88,1.07,9.24,22.1,0.302,2.16,15.4,-0.464
Cc1cc(C)n(CC2CCCN2CCCS(=O)(=O)N(C)C)n1 (configuration not stated),-1.98,16.2,-6.22,14,5.99,11.9,13.6,8.21,4.76,19.5,-4.54
COc1cc(CNCc2ccnc(N3CCOCC3)c2)cc(Cl)c1OC,-5.46,16.2,-4.43,13.4,0.0943,-5.21,3.78,27.8,5.42,18.5,-8.15
Cn1cccc1C(=O)N1CCCN(CCCc2ccccc2)CC1,4.69,-11,-4.66,8.38,-2.38,-14.8,14.3,18.6,9.38,16.1,-3.52
O=C1COc2ccc(C(=O)NS(=O)(=O)c3ccc(F)cc3F)cc2N1,-2.51,-7.89,6.3,-2.06,2.15,-4.32,-1.78,-9.03,4.43,3.7,6.46
Cc1cc(C)n(CC2CCCN2CC(=O)N(C)C)n1 (configuration not stated),-2.72,-2.7,-5.85,20,-2.92,-4.01,9.19,3.86,-0.493,1.24,-0.0682
CN(C)C(C(=O)N1CCCC1)c1ccccc1F (configuration not stated),-2.84,1.39,3.5,-3.25,-5.54,5.3,4.74,-1.68,3.16,2.56,-0.0422
Cn1cc(Cl)cc1C(=O)N1CCCN(Cc2cccs2)CC1,-2.72,-10.5,7.51,-1.79,1.32,1.53,-1.34,-3.88,4.41,0,7.24
CN(C)C(CNC(=O)NCCc1cccc(O)c1)c1ccco1 (configuration not stated),-1.55,5.41,0.167,22.4,3.81,6.7,13,-1.66,0,6.17,-9.98
CN1CC2(CCN(Cc3ccoc3)CC2)COc2ccccc2S1(=O)=O,-0.535,2.7,-0.665,1.6,-3.23,5.21,14.8,4.83,7.53,13.6,-2.59
Cc1ccc(NC(=O)c2cc(S(=O)(=O)N3CCCCC3)c[nH]2)cc1F,-2.47,5.2,59.4,-11.2,-5.03,5.81,6.61,4.38,5.29,-21.8,-9.19
